High-throughput results deposited in PubChem BioAssay by several laboratories.
Only some compounds are listed: those with a hit (about 1.3% of all), similar ones and a draw of the others.
CR mimetic SO: yeast age-related superoxide inhibition as caloric restriction mimetic | S. cerevisiae aged cells, superoxide DHE fluorescence; active compounds read low | superoxide response (% of plate mean), % at 10 µM | 330,000 compounds, 0.18% hits | AID 2690;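 active = superoxide response under a set limit, about three screen SD below normal, cut at about 65% in these data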;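 also: yeast aged for seven days with compound at 30 °C before DHE staining; 100% = average MFI of all compound-treated wells on the plate with controls excluded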
HTR5A ag ctr: HTR5A agonism, opioid heterodimer counter-screen | HTR5A agonist assay, luminescence, cell-based | activation, % at 9.3 µM | 340,000 compounds, 0.61% hits | AID 504692; in the data active = activation mostly above about 9.5%, no sharp cut-off; inactive = mostly below about 7.6%;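 also: 0% = cells with vehicle only and 100% = reference agonist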
PvdQ inh: P. aeruginosa PvdQ acylase inhibition | 340,000 compounds, 0.063% hits | purified PvdQ acylase, fluorescence plate reader | inhibition, % at 10 µM; in the data active = inhibition above about 30%, passing the limit was not always enough;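 also: 0% = vehicle neutral wells and 100% = reference inhibitor wells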
MOR-DOR inv ag: inverse agonists of human mu-delta opioid receptor heterodimerization; P35372+P41143; 340,000 compounds, 0.21% hits; inhibition, % at 9.3 µM; cell-based MOR-DOR heterodimer luminescence, inverse agonism; in the data active = inhibition above about 22%, passing the limit was not always enough;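 also: 0% = cells with DMSO and 100% = wells without cells with DMSO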
HTR5A inv ag: counter-screen for OPRM1-OPRD1 inverse agonists: human HTR5A inverse agonism. P47898. inhibition, % at 9.3 µM. HTR5A cell line, luminescence. 340,000 compounds, 0.083% hits; in the data active = inhibition mostly above about 23%, no sharp cut-off; inactive = mostly below about 18%;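 also: 0% = cells with DMSO and 100% = no-cell wells with DMSO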
MOR-DOR ag: OPRM1-OPRD1 heterodimerization agonism | activation, % at 9.3 µM | 340,000 compounds, 0.3% hits | cells, luminescence | AID 504326 | P35372+P41143; in the data active = activation above about 18%;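 also: 0% = vehicle-treated cells and 100% = reference agonist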
MOR-DOR inv conf: confirmation of human OPRM1-OPRD1 heterodimerization inverse agonists; inhibition, % at 9.3 µM; shares compounds with MOR-DOR inv ag; cells expressing OPRM1/OPRD1 heterodimer, luminescence; 580 compounds, 20% hits; in the data active = inhibition above about 32%;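 also: 0% = cells with DMSO and 100% = wells lacking cells with DMSO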
HTR5A inv count: HTR5A inverse agonism, opioid heterodimer counter-screen. 580 tested, under 10 active. shares compounds with MOR-DOR inv ag. HTR5A-expressing cells, luminescence. inhibition, % at 9.3 µM; call rule not given here;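 also: 0% = cells with DMSO and 100% = no-cell wells with DMSO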
Numbers without * were called inactive; i = inactive; . = no result given.

SMILES	CR mimetic SO	HTR5A ag ctr	PvdQ inh	MOR-DOR inv ag	HTR5A inv ag	MOR-DOR ag	MOR-DOR inv conf	HTR5A inv count
COc1ccccc1N(C(=O)c1ccco1)C(C(=O)NC1CCCC1)c1ccncc1 (stereo unspecified)	86	-2	1	7	-20	-1	.	.
Cc1ccc(NC2(C#N)C(=O)Nc3ccccc32)cc1C (stereo unspecified)	99	-5	-11	56*	14	-12	-244	0
CC(=O)NC12CC3CC(C1)CC(C(=O)N1CCN(S(=O)(=O)c4cccc(C(F)(F)F)c4)CC1)(C3)C2	95	2	-5	0	23	0	.	.
CCCc1ccc(C(=O)NNc2cccc(C)c2)cc1	96	-7	-15	44*	0	-9	25	14
COc1ccc(N(CC(=O)Nc2cccc(C(C)=O)c2)S(=O)(=O)c2ccc(NC(C)=O)cc2)cc1	100	-3	-6	5	10	-1	.	.
CCCc1cc(=O)[nH]c(-n2[nH]c3c(c2=O)CCCC3)n1	120	-9	4	33*	0	-5	i	3
O=C(CCC(=O)N1CCN(c2ccc(Cl)c(Cl)c2)CC1)c1ccccc1	103	-5	-1	-23	-22	5	.	.
Cc1cc(C)nc(-n2nc(C)c(C3(O)C(=O)Nc4ccc(F)cc43)c2N)n1 (stereo unspecified)	87	-10	4	62*	17	-14	53*	8
COc1ccc(CC(=O)OCC(=O)c2ccc(S(=O)(=O)N3CCCCC3)cc2)cc1	112	-11	1	50*	29	-13	13	8
Cc1ccc(C(=O)COC(=O)CNS(=O)(=O)c2ccccc2)cc1[N+](=O)[O-]	99	-9	1	59*	18	-14	13	-4
COCCn1c(C)cc(C(=O)CSc2nnnn2C2CCCC2)c1C	104	-2	-15	1	5	0	.	.
CN(C)C(CNC(=O)C1CCN(S(=O)(=O)c2ccccc2)CC1)c1ccccc1 (stereo unspecified)	99	6	-9	-1	-17	0	.	.
COC(=O)/C(=N/Nc1ccccc1)N1CCCc2ccccc21	103	3	16	-16	1	3	.	.
CCCNC(=O)c1nnsc1S(=O)(=O)c1ccc(Cl)cc1	.	-4	11	32*	11	-6	12	-5
NC(=O)c1ccsc1NC(=O)CCS(=O)(=O)c1ccc(F)cc1	95	-4	-17	-1	11	0	.	.
CCOC(=O)c1c(N)ssc1=S	88	-1	-8	35*	23	-6	20	-11
Cc1ccc(C(=O)COC(=O)CCS(=O)(=O)c2ccccc2)cc1[N+](=O)[O-]	97	-6	-7	42*	28	-11	-343	11
O=C(Cn1cnc([N+](=O)[O-])c1)c1ccc(Cl)cc1	92	-2	-8	11	-10	-2	.	.
CC(=O)N(/N=C1\Sc2ccccc2C1=O)c1ccccc1	.	-6	-6	34*	28	-8	-58	-14
O=C(NCC1CCCO1)c1cccc(Oc2ccc([N+](=O)[O-])cc2)c1 (stereo unspecified)	90	5	-18	8	-4	-2	.	.
COC(=O)c1c(C)[nH]c(C(=O)CN(C)CC(=O)Nc2cccc(F)c2)c1C	99	0	-7	8	1	-2	.	.
O=C(CN1CCN(c2ccccn2)CC1)Nc1cccc(S(=O)(=O)N2CCOCC2)c1	118	5	-15	7	-7	-1	.	.
O=C(NNc1ccc(Cl)cc1)c1cccs1	73	-2	4	49*	-10	-10	-15	-7
CCOC(=O)CSc1nnc(-c2ccc(Cl)cc2Cl)o1	129	1	-8	0	-3	0	.	.
COC(=O)c1ccc(NC2(C#N)C(=O)Nc3ccccc32)cc1 (stereo unspecified)	97	-4	-18	83*	12	-14	64*	16
SMILES	CR mimetic SO	HTR5A ag ctr	PvdQ inh	MOR-DOR inv ag	HTR5A inv ag	MOR-DOR ag	MOR-DOR inv conf	HTR5A inv count
COc1ccc(S(=O)(=O)N2CCSCC2)cc1C(N)=O	99	-4	-4	8	14	-2	.	.
CCC1Nc2ncnc(N3CCN(c4ccccc4)CC3)c2N(Cc2ccc(C)cc2)C1=O (stereo unspecified)	111	-16	2	50*	36	-11	36*	56*
O=C(C1=C(O)C(=O)N(CCN2CCOCC2)C1c1ccco1)c1cc2ccccc2o1 (stereo unspecified)	90	1	-9	34*	-4	-6	-102	-40
CCOC(=O)c1c(N)sc(N)c1C(=O)OCC	96	8	-12	51*	12	-10	i	-4
COc1ccc(N2C(=O)NC(NS(=O)(=O)c3ccc(NC(C)=O)cc3)(C(F)(F)F)C2=O)cc1 (stereo unspecified)	100	0	-8	14	-25	-3	.	.
CC(C)[C@H](NC(=O)c1ccccc1)C(=O)OCC(=O)c1ccc(S(=O)(=O)N2CCCCC2)cc1	108	-1	-5	30*	1	-5	-27	-6
O=C(COC(=O)c1ccco1)c1ccc(S(=O)(=O)N2CCCCC2)cc1	97	-3	-6	53*	18	-10	9	9
CCCCN1CC(=O)N2[C@H]3c4cc(Br)ccc4OC[C@@H]3[C@H](C(=O)OCC)[C@]2(C)C1=O	109	1	2	9	13	-1	.	.
N#CC(C#N)=C1C=CC=CN1/C(=C\c1ccccc1Cl)C(=O)c1ccccc1	93	2	-7	35*	23	-7	18	16
COc1ccc(CCNC(=O)c2cccs2)cc1OC	87	1	-13	10	18	-2	.	.
O=C(COc1ccccc1)OCC(=O)c1ccc(S(=O)(=O)N2CCCCC2)cc1	108	-2	40*	80*	6	-19	-27	-135
COc1cc(/C=N\NC(=O)C(C)(C)O)ccc1OC/C=C/c1ccccc1	107	-2	-15	11	6	-3	.	.
O=C(COC(=O)c1ccc(Br)o1)c1ccc(S(=O)(=O)N2CCCCC2)cc1	97	-9	2	65*	22	-17	-88	-4
CCc1ccc(C(=O)NNc2ccc(Cl)cc2)cc1	85	-7	-12	39*	6	-8	14	1
OC(CN1CCN(Cc2ccccc2)CC1)c1ccc(F)cc1 (stereo unspecified)	118	-9	-13	-4	22	1	.	.
CC(=O)N(/N=C1\Sc2ccccc2C1=O)c1ccccc1C	85	-16	-4	51*	35	-10	-200	-6
